Inconclusive results are not listed. Activity calls are given as the source filed them. Calls follow the shape of the dose curve; as a rule, active = well fitted curve in the direction sought with a large enough effect; inconclusive = small, poorly fitted or top-dose-only effect, or another doubt; inactive = no such curve, though single readings can be large; an effect the other way counts as inactive or inconclusive.
Key:
[1] = biological target: Calcium and integrin-binding protein 1 (Homo sapiens) (UniProt Q99828); assay: Primary qHTS for Identification of Calcium Integrin Binding Protein 1 (CIB1) Competitor (AID 1508620); conditions: CIB1-GST / FITC-alphaIIb peptide fluorescence polarization; series mostly up to 57.7 µM;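 also: GST tagged CIB1 binding a fluorescein labelled alphaIIb integrin peptide tracer; top concentration of the series differs between compounds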
Calcium and integrin-binding protein 1 (Homo sapiens), sequence (Q99828 whole entry, looked up): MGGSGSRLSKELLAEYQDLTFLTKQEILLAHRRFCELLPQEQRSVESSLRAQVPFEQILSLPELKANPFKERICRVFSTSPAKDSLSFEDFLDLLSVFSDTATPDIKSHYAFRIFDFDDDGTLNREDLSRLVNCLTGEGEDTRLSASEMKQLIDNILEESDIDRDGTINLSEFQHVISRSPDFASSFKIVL
Summary of the method: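 Fluorescence polarization competition: CIB1-GST (1 uM final) preincubated with compound 15 min at room temperature, then FITC-labeled alphaIIb peptide (100 nM final) added for another 15 min. Polarization read at Ex 480/Em 540.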

[2] = Primary qHTS for inhibitors of nuclear receptor binding SET domain protein 2 (NSD2) in an isogenic RCH-ACV NSD2 p.E1099K mutant (9B) (AID 1645876); conditions: RCH-ACV NSD2 E1099K (9B) viability, CellTiter-Glo, 72 h; series mostly up to 44.9 µM; also: nearly all actives have a fitted effect of over 70% in size
[3] = Primary qHTS for inhibitors of nuclear receptor binding SET domain protein 2 (NSD2) in an RCH-ACV wild type WT cells (2C) (AID 1645877); conditions: RCH-ACV (leukaemia line) NSD2 WT (2C) viability, CellTiter-Glo, 72 h; series mostly up to 44.9 µM; also: nearly all actives have a fitted effect of over 70% in size
% is scaled to controls: 0 for no effect and ±100 for the full control effect.

COc1c(O[C@@H]2O[C@H](CO)[C@@H](O)[C@H](O)[C@H]2O)c(CCC(=O)O)cc2ccoc12
inactive: Potency [1] | Potency [2] | Potency [3]

C=C1CCC2[C@](C)(CCC[C@]2(C)C(=O)O)[C@H]1CC/C(C)=C/C(=O)OC (stereo partly drawn)
inactive: Potency [1] | Potency [2] | Potency [3]

C[C@@H]1O[C@@H](O[C@@H]2[C@@H](O)[C@H](O[C@@H]3[C@@H](O)[C@@H](O)[C@H](O[C@H]4[C@H](OC(=O)[C@]56CCC(C)(C)C[C@H]5C5=CCC7[C@@]8(C)C[C@H](O)[C@H](O[C@@H]9O[C@H](C(=O)O)[C@@H](O)[C@H](O)[C@H]9O)[C@@](C)(CO)C8[C@H](O)C[C@@]7(C)[C@]5(C)C[C@H]6O)O[C@@H](CO)[C@@H]4O)O[C@H]3C)OC[C@H]2O)[C@H](O)[C@H](O)[C@H]1O (stereo partly drawn)
inactive: activity change, negative = inhibition [1] 0.349% [at 12.4 µM] | activity change, negative = viability loss [2] -3.74% [at 9.23 µM] | activity change, negative = cell killing [3] -10.6% [at 9.23 µM]

CC(C)=CCC[C@](C)(O[C@@H]1O[C@H](CO[C@@H]2O[C@@H](CO)[C@H](O)[C@H]2O)[C@@H](O)[C@H](O)[C@H]1O)[C@H]1CC[C@]2(C)[C@@H]1[C@H](O)C[C@@H]1[C@@]3(C)CC[C@H](O[C@@H]4O[C@H](CO)[C@@H](O)[C@H](O)[C@H]4O[C@@H]4O[C@H](CO)[C@@H](O)[C@H](O)[C@H]4O)C(C)(C)[C@@H]3CC[C@]12C
inactive: Potency [1] | Potency [2] | Potency [3]

CC(=O)OC1(C)CC(O)C2(O)C=COC(OC3OC(CO)C(O)C(O)C3O)C12 (stereo not drawn)
inactive: Potency [1] | Potency [2] | Potency [3]

C/C=C/C=C/C=C/C(=O)OC1C=C2C(O)OC(=O)[C@]2(O)[C@@]2(C)CCCC(C)(C)[C@H]12 (stereo partly drawn)
inactive: Potency [1] | Potency [2] | Potency [3]

C[C@@H]1O[C@@H](O[C@H]2[C@H](O[C@H]3[C@H](O[C@H]4CC[C@@]5(C)C(CC[C@]6(C)C5CC=C5[C@@H]7CC(C)(C)C[C@@H](O)[C@]7(C)CC[C@]56C)[C@@]4(C)CO)O[C@H](C(=O)O)[C@@H](O)[C@@H]3O)O[C@H](CO)[C@H](O)[C@@H]2O)[C@H](O)[C@H](O)[C@H]1O (stereo partly drawn)
inactive: Potency [1] | outcome [2] inactive [at 9.23 µM] | outcome [3] inactive [at 9.23 µM]

CC1(C)CCCC2(C)c3c4c(c(=O)oc(=O)c3=CCC12)=CCC1C(C)(C)CCCC41C (stereo not drawn)
inactive: Potency [1] | Potency [2] | Potency [3]

COc1ccc(C2C(C(=O)O)C(C(=O)O)C2c2ccc(OC)cc2O[C@@H]2O[C@H](CO)[C@@H](O)[C@H](O)[C@H]2O)c(O[C@@H]2O[C@H](CO)[C@@H](O)[C@H](O)[C@H]2O)c1 (stereo partly drawn)
inactive: Potency [1] | Potency [2] | Potency [3]

C/C(=C/CO)CC[C@H]1[C@]2(C)C[C@H](O)CC(C)(C)[C@H]2CC[C@]1(C)O
inactive: Potency [1] | Potency [2] | Potency [3]

C/C=C/C=C/[C@@H]1O[C@](O)([C@H](CC)C(=O)NC/C=C/C=C(\C)[C@@H](OC)[C@@H](C)[C@@H]2O[C@H](/C=C/C=C/C=C(\C)C(=O)c3c(O)ccn(C)c3=O)[C@H](O)[C@@H]2O)[C@H](O)[C@H](O)C1(C)C
inactive: Potency [1] | outcome [2] inactive [at 9.23 µM] | outcome [3] inactive [at 9.23 µM]

COc1ccc(C2(O)c3ccccc3NC(=O)C2OC)cc1 (stereo not drawn)
inactive: Potency [1] | Potency [2] | Potency [3]

CC1(C)CC[C@]2(C(=O)O[C@@H]3O[C@H](CO[C@@H]4O[C@H](CO)[C@@H](O)[C@H](O)[C@H]4O)[C@@H](O)[C@H](O[C@@H]4O[C@H](CO)[C@@H](O)[C@H](O)[C@H]4O)[C@H]3O)[C@H](O)C[C@]3(C)C(=CCC4[C@@]5(C)CC[C@H](O[C@@H]6OC[C@@H](O)[C@H](O)[C@H]6O)[C@@](C)(C(=O)O)C5CC[C@]43C)[C@@H]2C1 (stereo partly drawn)
inactive: Potency [1] | activity change, negative = viability loss [2] -2.24% [at 9.23 µM] | activity change, negative = cell killing [3] -1.62% [at 9.23 µM]

COc1cc(/C=C/C(=O)O[C@@H]2O[C@H](CO)[C@@H](O)[C@H](O)[C@H]2O)ccc1O
inactive: Potency [1] | Potency [2] | Potency [3]

C[C@@H]1O[C@@H](O[C@H]2[C@@H]3C=CO[C@@H](O[C@@H]4O[C@H](CO)[C@@H](O)[C@H](O)[C@H]4O)[C@@H]3[C@@]3(CO)O[C@@H]23)[C@H](OC(=O)/C=C/c2ccc(O)cc2)[C@H](O)[C@H]1O
inactive: Potency [1] | Potency [2] | Potency [3]

COC(=O)C1=CO[C@@H](O[C@@H]2O[C@H](CO)[C@@H](O)[C@H](O)[C@H]2O)[C@@H]2C(CO)=CC[C@H]12
inactive: Potency [1] | Potency [2] | Potency [3]

Reference: PubChem BioAssay (NCATS)
